Results filed as inconclusive are left out. The source made the active and inactive calls. Unless noted, calls come from the whole dose curve; as a rule, active = well fitted curve in the direction sought with a large enough effect in the repeat runs; inconclusive = weak or mixed curves; inactive = no such curve, though single readings can be large; an effect the other way counts as inactive or inconclusive.

From PubChem BioAssay (Tox21) come the findings set out here.

A short description of experiment [1]: qHTS assay to identify small molecule antagonists of the thyroid receptor (TR) signaling pathway (AID 743065). Note: nearly all actives have a fitted effect of over 55% in size. Note: potency is the fitted concentration of half-maximal effect. A digest of the protocol:
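GH3.TRE-Luc rat pituitary cells (two TREs driving luciferase) were dosed with compound, then stimulated with 1 nM T3 (final) for 23.5 h at 37 C. ONE-Glo luminescence was the read-out, with CellTiter-Fluor fluorescence as the cytotoxicity counter-screen.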

Experiment [2] relates to thyroid hormone receptor (rat, GH3 cells). Kind of experiment: qHTS assay to identify small molecule agonists of the thyroid receptor (TR) signaling pathway (AID 743066; calls by dose curve).
Experiment [3] is described as follows: qHTS assay to identify small molecule antagonists of the estrogen receptor alpha (ER-alpha) signaling pathway - cell viability counter screen (AID 743074; calls by dose curve; note: nearly all actives have a fitted effect of over 45% in size).
For experiment [4], the target named is Estrogen receptor (Homo sapiens) (UniProt P03372). Kind of experiment: qHTS assay to identify small molecule agonists of the estrogen receptor alpha (ER-alpha) signaling pathway (AID 743075; calls by dose curve).
Sequence of Estrogen receptor (Homo sapiens) (P03372 whole entry, looked up): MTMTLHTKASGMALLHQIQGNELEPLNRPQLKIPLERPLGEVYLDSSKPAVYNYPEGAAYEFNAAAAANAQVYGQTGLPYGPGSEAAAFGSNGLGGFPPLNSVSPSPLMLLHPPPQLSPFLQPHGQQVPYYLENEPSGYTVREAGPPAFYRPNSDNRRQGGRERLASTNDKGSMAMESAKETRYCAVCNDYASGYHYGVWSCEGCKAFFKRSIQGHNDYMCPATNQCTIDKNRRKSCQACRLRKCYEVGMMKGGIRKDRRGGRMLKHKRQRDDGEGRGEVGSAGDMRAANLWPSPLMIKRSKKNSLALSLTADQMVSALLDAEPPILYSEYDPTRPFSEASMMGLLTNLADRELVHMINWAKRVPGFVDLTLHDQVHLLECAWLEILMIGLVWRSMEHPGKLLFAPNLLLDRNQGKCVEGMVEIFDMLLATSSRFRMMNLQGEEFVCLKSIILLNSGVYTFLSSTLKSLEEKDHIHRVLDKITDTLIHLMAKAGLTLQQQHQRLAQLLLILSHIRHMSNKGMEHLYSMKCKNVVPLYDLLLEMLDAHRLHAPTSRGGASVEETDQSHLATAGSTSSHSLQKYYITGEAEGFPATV
For experiment [5] the target is unchanged. Kind of experiment: qHTS assay to identify small molecule agonists of the estrogen receptor alpha (ER-alpha) signaling pathway using the BG1 cell line (AID 743079). Note: nearly all actives have a fitted effect of over 20% in size. Note: potency is the fitted concentration of half-maximal effect.
Experiment [6] in a line: qHTS assay to identify small molecule antagonists of the estrogen receptor alpha (ER-alpha) signaling pathway using the BG1 cell line (AID 743080; calls by dose curve;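 note: BG1 cells stimulated with 17beta-estradiol alongside compound; series mostly up to about 70 µM; nearly all actives have a fitted effect of over 25% in size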). A digest of the protocol: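 Luminescence from a 4×ERE-luciferase reporter in BG1-Luc-4E2 cells served as read-out. Cells, pre-cultured 5 days in stripped-serum phenol-red-free medium, were exposed to compound with 17beta-estradiol co-stimulation for 21.5 h at 37 C.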

Experiment [7] in a line: qHTS assay to identify small molecule antagonists of the estrogen receptor alpha (ER-alpha) signaling pathway using the BG1 cell line - cell viability counter screen (AID 743081).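 Note: compound given together with 17beta-estradiol as the ER stimulus; series mostly up to about 70 µM; nearly all actives have a fitted effect of over 45% in size.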
Experiment [8] deals with Aryl hydrocarbon receptor (Homo sapiens) (UniProt P35869). As to the kind of experiment: qHTS assay to identify small molecule that activate the aryl hydrocarbon receptor (AhR) signaling pathway (AID 743085).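 For activation: HG2L7.5c1 human HepG2 liver cells with stably integrated DRE-driven firefly reporter; series mostly up to about 70 µM.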 Note: nearly all actives have a fitted effect of over 15% in size. Note: potency is the fitted concentration of half-maximal effect. A digest of the protocol: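 Luminescence (ONE-Glo) from a dioxin-responsive-element luciferase reporter in HG2L7.5c1 HepG2 cells after 24 hr compound exposure at 37C; viability measured by CellTiter-Fluor fluorescence beforehand.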
Sequence of Aryl hydrocarbon receptor (Homo sapiens) (P35869 whole entry, looked up): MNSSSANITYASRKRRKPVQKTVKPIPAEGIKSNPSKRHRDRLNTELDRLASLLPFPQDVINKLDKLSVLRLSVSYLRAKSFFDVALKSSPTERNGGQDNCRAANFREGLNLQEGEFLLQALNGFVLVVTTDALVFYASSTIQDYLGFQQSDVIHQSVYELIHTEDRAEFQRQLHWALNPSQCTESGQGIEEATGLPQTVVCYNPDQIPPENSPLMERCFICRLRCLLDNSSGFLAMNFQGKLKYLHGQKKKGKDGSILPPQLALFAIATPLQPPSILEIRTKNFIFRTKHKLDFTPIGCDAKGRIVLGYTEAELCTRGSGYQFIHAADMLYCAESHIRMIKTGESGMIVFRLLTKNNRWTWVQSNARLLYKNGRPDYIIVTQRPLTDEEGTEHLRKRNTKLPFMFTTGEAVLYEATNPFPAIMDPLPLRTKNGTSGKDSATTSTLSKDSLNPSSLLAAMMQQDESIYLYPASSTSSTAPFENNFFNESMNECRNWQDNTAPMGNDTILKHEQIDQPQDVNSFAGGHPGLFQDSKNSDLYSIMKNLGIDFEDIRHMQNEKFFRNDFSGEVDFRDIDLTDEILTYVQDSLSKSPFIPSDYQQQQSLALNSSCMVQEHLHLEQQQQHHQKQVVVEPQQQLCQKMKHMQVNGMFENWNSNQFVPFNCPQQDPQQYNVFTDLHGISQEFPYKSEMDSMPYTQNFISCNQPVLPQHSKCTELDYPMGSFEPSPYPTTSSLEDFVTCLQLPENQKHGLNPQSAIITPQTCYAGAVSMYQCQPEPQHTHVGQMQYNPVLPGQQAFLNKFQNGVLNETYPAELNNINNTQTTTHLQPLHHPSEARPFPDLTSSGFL

The nature of experiment [9]: qHTS assay to identify small molecule that activate the aryl hydrocarbon receptor (AhR) signaling pathway - cell viability counter screen (AID 743086).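 Note: HepG2 liver cells carrying the AhR DRE luciferase reporter; series mostly up to about 70 µM; nearly all actives have a fitted effect of over 45% in size.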 A digest of the protocol: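 HepG2-AhR-luc (HG2L7.5c1) cells, 4000/well, treated 24 h at 37 C with compound; viability measured as CellTiter-Fluor fluorescence after 30 min in the same wells as the luciferase read.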
Experiment [10] has as its target Peroxisome proliferator-activated receptor gamma (Homo sapiens) (UniProt P37231). As to the kind of experiment: qHTS assay to identify small molecule agonists of the peroxisome proliferator-activated receptor gamma (PPARg) signaling pathway (AID 743094; active = well fitted activation curve with a large enough effect in the signal ratio in the repeat runs, not every such curve was filed as active; the % refers to the signal ratio). A digest of the protocol: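 Agonism was assessed in a beta-lactamase reporter system, HEK293H cells with a stably integrated UAS-bla construct under PPARg control; the 17 h treatment at 37C preceded a 1 h room-temperature FRET substrate read.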

Experiment [11] can be described thus: qHTS assay to identify small molecule antagonists of the peroxisome proliferator-activated receptor gamma (PPARg) signaling pathway - cell viability counter screen (AID 743194). Note: nearly all actives have a fitted effect of over 55% in size. A digest of the protocol:
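Cytotoxicity counter screen in PPARg-bla HEK293H cells, same wells as reporter assay. Compounds plus 50 nM rosiglitazone (final) for 17 h at 37 C, then viability read by CellTiter-Glo luminescence.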

The nature of experiment [12]: qHTS assay for small molecule agonists of the antioxidant response element (ARE) signaling pathway (AID 743202; active = well fitted activation curve with a large enough effect in the signal ratio in the repeat runs, not every such curve was filed as active; the % refers to the signal ratio; note: potency is the fitted concentration of half-maximal effect). A digest of the protocol: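 HepG2 ARE-bla cells; 16 h treatment at 37 C; FRET-based beta-lactamase fluorescence read after 2 h substrate incubation at room temperature.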
Experiment [13] is described as follows: qHTS assay for small molecule agonists of the antioxidant response element (ARE) signaling pathway - cell viability counter screen (AID 743203; calls by dose curve; note: nearly all actives have a fitted effect of over 55% in size). A digest of the protocol: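 ATP content via CellTiter-Glo luminescence served as the viability measure. Cells: ARE-bla HepG2, 2,000 per well. Exposure: 16 hrs, 37C/5% CO2.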
Experiment [14] is described as follows: qHTS assay for small molecule activators of the heat shock response signaling pathway - cell viability counter screen (AID 743209). Note: nearly all actives have a fitted effect of over 50% in size. A digest of the protocol: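 Compounds dissolved in DMSO were added to overnight-plated HSE-bla HeLa cells and left 5 h at 37 C. Cell viability was quantified by luminescence using CellTiter-Glo.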
Experiment [15] is described as follows: qHTS assay for small molecule activators of the heat shock response signaling pathway (AID 743210; active = well fitted activation curve with a large enough effect in the signal ratio in the repeat runs, with a control signal flat, not every such curve was filed as active; the % refers to the signal ratio;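 note: HeLa cells with beta-lactamase reporter driven by heat shock elements; series mostly up to about 63 µM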). A digest of the protocol:
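Following overnight attachment, HSE-bla HeLa cells received test compounds for 5 h at 37 C; beta-lactamase activity was then detected via FRET substrate fluorescence.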

A short description of experiment [16]: qHTS assay to identify small molecule agonists of the peroxisome proliferator-activated receptor delta (PPARd) signaling pathway - cell viability counter screen (AID 743211). Note: nearly all actives have a fitted effect of over 55% in size. A digest of the protocol: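 Viability was measured as CellTiter-Glo luminescence (30 min, room temperature) in the same wells as the beta-lactamase readout. GeneBLAzer PPARd UAS-bla HEK293H cells received compound after 5 h plating and were incubated 17 h at 37 C.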

The target of another experiment is Aromatase (Homo sapiens) (UniProt P11511). As to the kind of experiment: qHTS assay to identify aromatase inhibitors (AID 743083).
Sequence of Aromatase (Homo sapiens) (P11511 whole entry, looked up): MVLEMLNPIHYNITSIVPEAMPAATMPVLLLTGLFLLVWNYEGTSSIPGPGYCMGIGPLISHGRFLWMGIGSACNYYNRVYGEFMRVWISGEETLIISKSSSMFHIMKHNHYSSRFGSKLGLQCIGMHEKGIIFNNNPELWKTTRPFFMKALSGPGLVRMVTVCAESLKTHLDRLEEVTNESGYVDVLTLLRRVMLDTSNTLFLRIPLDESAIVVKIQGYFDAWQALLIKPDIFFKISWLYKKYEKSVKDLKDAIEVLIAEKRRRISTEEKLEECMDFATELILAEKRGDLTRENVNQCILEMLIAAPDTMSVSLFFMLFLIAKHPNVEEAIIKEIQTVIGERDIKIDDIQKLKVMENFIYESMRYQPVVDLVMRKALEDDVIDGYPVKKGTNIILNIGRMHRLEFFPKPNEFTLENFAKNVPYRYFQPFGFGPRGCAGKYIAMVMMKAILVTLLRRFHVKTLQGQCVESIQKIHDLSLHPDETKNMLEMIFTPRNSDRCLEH
Experiment [17] can be described thus: qHTS assay to identify aromatase inhibitors - cell viability counter screen (AID 743084).
Experiment [18] concerns the target Estrogen receptor (Homo sapiens) (UniProt P03372). As to the kind of experiment: qHTS assay to identify small molecule antagonists of the estrogen receptor alpha (ER-alpha) signaling pathway (AID 743069; active = well fitted curve in the direction sought with a large enough effect in the signal ratio in the repeat runs, not every such curve was filed as active; the % refers to the signal ratio). A digest of the protocol: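 In this cell-based reporter format, GripTite HEK293 cells harbouring ER-alpha-UAS-bla were grown overnight with 2% charcoal-stripped FBS, dosed with DMSO-dissolved compounds, then challenged with 17beta-estradiol. After 18 hr at 37C, beta-lactamase activity was detected by FRET fluorescence.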

In experiment [19] the target is Peroxisome proliferator-activated receptor gamma (Homo sapiens) (UniProt P37231). As to the kind of experiment: qHTS assay to identify small molecule antagonists of the peroxisome proliferator-activated receptor gamma (PPARg) signaling pathway (AID 743191; calls by dose curve; note: series mostly up to about 63 µM; nearly all actives have a fitted effect of over 30% in size). A digest of the protocol:
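GeneBLAzer PPARg UAS-bla HEK293H cells, 5 h post-plating, exposed to compounds 17 h at 37C. LiveBLAzer B/G FRET substrate added for 1 h at room temperature; beta-lactamase reporter read by fluorescence intensity.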

Sequence of Peroxisome proliferator-activated receptor gamma (Homo sapiens) (P37231 whole entry, looked up): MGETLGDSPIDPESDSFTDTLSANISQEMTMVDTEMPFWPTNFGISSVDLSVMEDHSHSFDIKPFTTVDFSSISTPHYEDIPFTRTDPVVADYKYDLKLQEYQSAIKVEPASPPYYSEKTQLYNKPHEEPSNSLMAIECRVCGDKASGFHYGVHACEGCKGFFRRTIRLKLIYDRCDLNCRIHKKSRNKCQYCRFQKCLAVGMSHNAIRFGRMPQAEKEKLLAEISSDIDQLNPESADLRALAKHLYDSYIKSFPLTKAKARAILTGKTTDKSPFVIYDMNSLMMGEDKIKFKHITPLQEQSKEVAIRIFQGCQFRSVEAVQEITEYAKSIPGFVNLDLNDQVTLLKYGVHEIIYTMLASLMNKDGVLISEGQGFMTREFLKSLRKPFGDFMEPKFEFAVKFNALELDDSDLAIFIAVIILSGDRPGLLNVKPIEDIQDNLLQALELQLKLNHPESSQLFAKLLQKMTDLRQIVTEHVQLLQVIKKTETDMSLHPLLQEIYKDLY

In the case of `CCC/C=C/CO`, the Potency result in experiment [1], in experiment [3], in experiment [5], in experiment [7], in [8] and in [10] was “inactive” each time. Also, the Potency result in experiment [11], in experiment [12], in experiment [13], in [15] and in [16] was “inactive” in each case. The result in experiment [2], in experiment [4], in experiment [6], in [9] and in [14] was inactive.
Consider `c1ccc(CN(CC2=NCCN2)c2ccccc2)cc1`, for which the Potency in experiment [1] is 23.7 µM (active). Further, the call in experiment [2], in [4], in [6] and in [14] was inactive. Moreover, the Potency entry (in experiment [3]; in experiment [5]; in experiment [7]; in the experiment with Aromatase (Homo sapiens); in [17]; in [10]) was “inactive” in each case. Also, the Potency result in [11], in experiment [13] and in experiment [15] was “inactive” in each case.
For the molecule `CCOc1ccc2nc(N)sc2c1`, the Potency entry (in [1]; in experiment [18]; in [3]; in [7]; in the experiment with Aromatase (Homo sapiens); in [17]) was “inactive” each time. For the same molecule, the Potency result in experiment [10], in [11], in experiment [13], in [15] and in [16] was “inactive” throughout. Also, the result in [2], in [4], in experiment [9] and in experiment [14] was inactive. The Potency in experiment [5] is 4.29 µM (active); in [8], 2.15 µM (active); in [12] it was 48.2 µM (active).
As to `Cc1ncc(CO)c(CN)c1O`, the Potency entry (in experiment [1]; in experiment [18]; in [3]; in [7]; with Aromatase (Homo sapiens); in experiment [17]) was “inactive” each time. The Potency result in experiment [10], in [19], in [11], in experiment [13], in [15] and in experiment [16] was “inactive” each time. In addition, the molecule was classed as inactive in experiment [2], in experiment [4], in experiment [6], in [9] and in [14].
In the case of `CC1=C2[C@H](/C=C(\C)C(=O)O)CC[C@@H](C)[C@H]2CC1`, the Potency result (in experiment [1]; in experiment [3]; in experiment [7]; with Aromatase (Homo sapiens); in experiment [17]; in experiment [11]) was “inactive” in each case. For the same molecule, the Potency entry in experiment [13] and in experiment [16] was “inactive” in each case. In addition, the call in experiment [2], in experiment [4], in [6], in experiment [9] and in experiment [14] was inactive.
As to `Cc1ccc([N+](=O)[O-])c(N)c1`, the Potency result (in [1]; in [3]; in [7]; in the experiment with Aromatase (Homo sapiens); in [17]; in [8]) was “inactive” each time. Moreover, the Potency result in experiment [10], in experiment [19], in experiment [11], in experiment [12], in experiment [13] and in experiment [15] was “inactive” throughout. For the same molecule, the Potency result in [16] is “inactive”. The molecule was classed as inactive in [2], in experiment [9] and in [14].
With `CC1(C)O[C@@H]2C[C@H]3[C@@H]4CCC5=CC(=O)CC[C@]5(C)[C@@]4(F)[C@@H](O)C[C@]3(C)[C@]2(C(=O)CCl)O1`, the Potency result (in [1]; in experiment [18]; in [3]; in experiment [5]; in experiment [7]; with Aromatase (Homo sapiens)) was “inactive” each time. Moreover, the Potency entry in experiment [17], in experiment [8], in [10], in experiment [19], in [11] and in experiment [13] was “inactive” each time. Also, in [16], the Potency entry is “inactive”. Further, the outcome in [2], in experiment [9] and in experiment [14] was inactive.
`Clc1cccc(-c2cc(Cl)cc(Cl)c2)c1`: the Potency result (in experiment [1]; in experiment [18]; in [3]; in experiment [5]; in experiment [7]; with Aromatase (Homo sapiens)) was “inactive” each time. Also, the Potency result in [17], in [10], in [19], in experiment [11], in experiment [12] and in [13] was “inactive” throughout. Also, the Potency result in experiment [16] was “inactive”. The molecule was classed as inactive in experiment [2], in [6], in [9] and in experiment [14].
